{"source": "PubChem BioAssay (NCI)", "note": "Compounds without any hit were thinned out: in the full panel of roughly 83,000, 20% have a hit.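 Compound tested at a single concentration for 48 hours in 96-well plates; a percent growth value below 10 was scored as active.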 A number with no mark means an inactive call. Activity calls are given as the source filed them.", "data": [{"test_system": "ACHN renal", "assay": "NCI-60 one-dose screen, 48 h (100 = growth as untreated, 0 = no growth, -100 = all killed)", "settings": "10 µM", "values": [{"molecule": "Clc1ccc(/C=C2\\CCCC3C2=Nc2ccccc2NC3c2ccc(Cl)cc2)cc1", "note": "(stereo not given)", "growth": "97.3%"}, {"molecule": "CCC(c1ccc(OC)cc1)C(CC)c1ccc(O)c(CN2CCN(C)CC2)c1", "note": "(stereo not given)", "growth": "69%"}, {"molecule": "c1ccc(/C(=N\\Nc2ccc3ccccc3n2)c2ccccn2)cc1", "growth": "0.2% (active)"}, {"molecule": "CN(C)CCOc1ccc(-c2nc3sccn3c2-c2ccnc(S(C)(=O)=O)n2)cc1", "growth": "106%"}, {"molecule": "COc1cc(/C=C2\\CCCC3=C2NC(N)=NC3c2cc(OC)c(OC)c(OC)c2)cc(OC)c1OC", "note": "(stereo not given)", "growth": "-37.9% (active)"}, {"molecule": "O=[N+]([O-])c1cccc(/C=N/NC(=S)NC23CC4CC(CC(C4)C2)C3)c1", "growth": "49.6%"}, {"molecule": "CNC(=O)c1cc(Oc2ccc3c(c2)sc2nc(-c4ccc(N)cc4)cn23)ccn1", "growth": "29.1%"}, {"molecule": "COc1ccc2c(c1)OC(N)=C(C#N)C2c1cc(OC)c(OC)c(OC)c1", "note": "(stereo not given)", "growth": "32.8%"}, {"molecule": "CC(=O)OC1C=CC(OC(C)=O)O1", "note": "(stereo not given)", "growth": "97.9%"}, {"molecule": "COc1cc2cc(Oc3ccc(NC(=O)c4cccc(C(F)(F)F)c4)cc3)c(C)nc2cc1OC", "growth": "33.9%"}, {"molecule": "COC(=O)C1(O)NC(=C(C#N)C#N)C(C#N)=C1C(=O)c1ccc(OC)c(OC)c1", "note": "(stereo not given)", "growth": "108%"}, {"molecule": "COc1ccc(-c2onc(N)c2-c2cc(OC)c3c(c2)OCO3)cc1", "growth": "43.8%"}, {"molecule": "NC(N)=N/N=C(\\c1ccccc1)C(O)c1ccccc1", "note": "(stereo not given)", "growth": "109%"}, {"molecule": "COc1cc2cc(Oc3ccc(NC(=O)c4ccccc4)cc3)c(C)nc2cc1OC", "growth": "80.8%"}, {"molecule": "CS(=O)(=O)c1nccc(-c2c(-c3cccc(OCc4ccc(F)cc4)c3)nc3sccn23)n1", "growth": "94.9%"}, {"molecule": "CCOC(=O)c1cc(C(=O)c2ccc(F)cc2F)n2ccccc12", "growth": "97.1%"}, {"molecule": "O=C(N/N=C/c1ccc(Cl)cc1)c1ccccc1Nc1cccc(C(F)(F)F)c1", "growth": "102%"}, {"molecule": "CC(C)(C)OC(=O)N1CCc2c(sc3ncnc(N/N=C/c4ccccc4Br)c23)C1", "growth": "42.4%"}, {"molecule": "CC(C)N(CCOc1ccc(-c2nc3sccn3c2-c2ccnc(S(C)(=O)=O)n2)cc1)C(C)C", "growth": "101%"}, {"molecule": "CN(C)CCCOc1ccc(NC2=C(Cl)C(=O)C(Nc3ccc(OCCCN(C)C)cc3)=C(Cl)C2=O)cc1", "growth": "-94.1% (active)"}, {"molecule": "COc1cccc(C2C(C#N)=C(N)Oc3cc(N)ccc32)c1", "note": "(stereo not given)", "growth": "55.4%"}, {"molecule": "CC(C)N(CCOc1cccc(-c2nc3sccn3c2-c2ccnc(S(C)(=O)=O)n2)c1)C(C)C", "growth": "93.7%"}, {"molecule": "COc1cccc(-c2nc3sccn3c2-c2cccc(S(C)(=O)=O)c2)c1", "growth": "96.2%"}, {"molecule": "COc1ccc(Cl)cc1Nc1nc(C(F)(F)F)ccc1C(=O)N/N=C/c1ccc(Cl)cc1", "growth": "36.8%"}, {"molecule": "CN(C)c1ccc(/C=N/NC(=O)c2ccccc2Nc2cccc(C(F)(F)F)c2)cc1", "growth": "97.4%"}, {"molecule": "COc1cc2cc(Oc3ccc(NC(=O)Nc4cccc(C(F)(F)F)c4)cc3)c(C)nc2cc1OC", "growth": "11.2%"}, {"molecule": "C/C(=N\\O)c1ccc(NC(=O)CSc2nnc(-c3ccccc3)n2-c2ccccc2)cc1", "growth": "63.7%"}]}, {"test_system": "CAKI-1 renal", "assay": "NCI-60 one-dose screen, 48 h (100 = growth as untreated, 0 = no growth, -100 = all killed)", "settings": "10 µM", "values": [{"molecule": "Clc1ccc(/C=C2\\CCCC3C2=Nc2ccccc2NC3c2ccc(Cl)cc2)cc1", "note": "(stereo not given)", "growth": "91.3%"}, {"molecule": "CC[C@@H](C(=O)[C@H](C)[C@H](O)[C@@H](C)[C@H]1O[C@H]([C@@H](CC)C(=O)N(CC)CC)CC[C@H]1C)C1O[C@]2(C=C[C@@H](O)[C@]3(CC[C@@](C)([C@H]4CC[C@](O)(CC)[C@H](C)O4)O3)O2)[C@H](C)C[C@@H]1C", "note": "(stereo not given in full)", "growth": "8.82% (active)"}, {"molecule": "c1ccc(/C(=N\\Nc2ccc3ccccc3n2)c2ccccn2)cc1", "growth": "-2.91% (active)"}, {"molecule": "CN(C)CCOc1ccc(-c2nc3sccn3c2-c2ccnc(S(C)(=O)=O)n2)cc1", "growth": "98.8%"}, {"molecule": "CC[C@H]1OC(=O)[C@H](C)[C@@H](O[C@H]2C[C@@](C)(OC)[C@@H](O)[C@H](C)O2)[C@H](C)[C@@H](O[C@@H]2O[C@H](C)C[C@H](N(C)C)[C@H]2O)[C@](C)(OC)C/C(C)=C2/O[C@@]1(C)C=C2C", "growth": "21.7%"}, {"molecule": "COc1cc(/C=C2\\CCCC3=C2NC(N)=NC3c2cc(OC)c(OC)c(OC)c2)cc(OC)c1OC", "note": "(stereo not given)", "growth": "-4.06% (active)"}, {"molecule": "O=[N+]([O-])c1cccc(/C=N/NC(=S)NC23CC4CC(CC(C4)C2)C3)c1", "growth": "89.9%"}, {"molecule": "CNC(=O)c1cc(Oc2ccc3c(c2)sc2nc(-c4ccc(N)cc4)cn23)ccn1", "growth": "43.9%"}, {"molecule": "COc1ccc2c(c1)OC(N)=C(C#N)C2c1cc(OC)c(OC)c(OC)c1", "note": "(stereo not given)", "growth": "30.4%"}, {"molecule": "CC(=O)OC1C=CC(OC(C)=O)O1", "note": "(stereo not given)", "growth": "89%"}, {"molecule": "CCC(C)[C@H](NC(C)=O)C(=O)N[C@@H](CCCNC(=N)N)C(=O)N[C@@H](CCCCN)C(=O)N[C@@H](CC1CCC(O)CC1)C(=O)NC(C(=O)N[C@@H](CCSC)C(=O)N[C@@H](CCCNC(=N)N)C(=O)N[C@@]1(C)CCC/C=C\\CCC[C@@](C)(C(=O)NC(C(=O)N[C@@H](CCC(=O)O)C(=O)N[C@@H](CC(C)C)C(=O)N[C@H](C(=O)N[C@@H](CCC(=O)O)C(N)=O)C(C)C)[C@@H](C)O)NC(=O)[C@H](CCC(N)=O)NC(=O)[C@H](CC(C)C)NC(=O)[C@H](CC(C)C)NC1=O)[C@@H](C)O", "note": "(stereo not given in full)", "growth": "99.4%"}, {"molecule": "COc1cc2cc(Oc3ccc(NC(=O)c4cccc(C(F)(F)F)c4)cc3)c(C)nc2cc1OC", "growth": "13.3%"}, {"molecule": "COc1ccc(-c2onc(N)c2-c2cc(OC)c3c(c2)OCO3)cc1", "growth": "34%"}, {"molecule": "COc1cc2cc(Oc3ccc(NC(=O)c4ccccc4)cc3)c(C)nc2cc1OC", "growth": "85.3%"}, {"molecule": "CS(=O)(=O)c1nccc(-c2c(-c3cccc(OCc4ccc(F)cc4)c3)nc3sccn23)n1", "growth": "34.4%"}, {"molecule": "O=C(N/N=C/c1ccc(Cl)cc1)c1ccccc1Nc1cccc(C(F)(F)F)c1", "growth": "86%"}, {"molecule": "CC(C)N(CCOc1ccc(-c2nc3sccn3c2-c2ccnc(S(C)(=O)=O)n2)cc1)C(C)C", "growth": "84.2%"}, {"molecule": "COc1cccc(C2C(C#N)=C(N)Oc3cc(N)ccc32)c1", "note": "(stereo not given)", "growth": "31.9%"}, {"molecule": "CCCCN(CCCC)C(=O)[C@H](CC)[C@@H]1CC[C@@H](C)[C@@H]([C@H](C)[C@@H](O)[C@@H](C)C(=O)[C@H](CC)C2O[C@]3(C=C[C@@H](O)[C@]4(CC[C@@](C)([C@H]5CC[C@](O)(CC)[C@H](C)O5)O4)O3)[C@H](C)C[C@@H]2C)O1", "note": "(stereo not given in full)", "growth": "-3.74% (active)"}, {"molecule": "CC(C)N(CCOc1cccc(-c2nc3sccn3c2-c2ccnc(S(C)(=O)=O)n2)c1)C(C)C", "growth": "93.3%"}, {"molecule": "NC(=O)c1cccc(-n2ccc3cc(NC(=O)Nc4ccc(Cl)c(C(F)(F)F)c4)ccc32)n1", "growth": "61%"}, {"molecule": "COc1cccc(-c2nc3sccn3c2-c2cccc(S(C)(=O)=O)c2)c1", "growth": "82.2%"}, {"molecule": "COc1ccc(Cl)cc1Nc1nc(C(F)(F)F)ccc1C(=O)N/N=C/c1ccc(Cl)cc1", "growth": "13.3%"}, {"molecule": "CCOc1ccccc1/C=N\\N=C\\c1ccccc1O", "growth": "92.9%"}, {"molecule": "CN(C)c1ccc(/C=N/NC(=O)c2ccccc2Nc2cccc(C(F)(F)F)c2)cc1", "growth": "77.7%"}, {"molecule": "COc1cc2cc(Oc3ccc(NC(=O)Nc4cccc(C(F)(F)F)c4)cc3)c(C)nc2cc1OC", "growth": "9.13% (active)"}, {"molecule": "O=C(Nc1cc(Cl)cc2c1-c1ccc(Cl)cc1C2O)C(Cl)Cl", "note": "(stereo not given)", "growth": "67.5%"}, {"molecule": "C/C(=N\\O)c1ccc(NC(=O)CSc2nnc(-c3ccccc3)n2-c2ccccc2)cc1", "growth": "85.6%"}]}]}
